Screening data: PubChem, National Center for Advancing Translational Sciences (NCATS)
Compounds with a hit are over-represented: about 10% of the library has one in this group of screens.
FLuc inh – blocks purified firefly luciferase enzyme activity; P08659; purified P. pyralis luciferase, luminescence, biochemical; Potency, µM (doses to about 115 µM), actives largely listed as inhibitors; 76,000 tested, 2.5% active; also: nearly all actives have a fitted effect of over 65% in size
Target sequence (P08659 whole entry, looked up): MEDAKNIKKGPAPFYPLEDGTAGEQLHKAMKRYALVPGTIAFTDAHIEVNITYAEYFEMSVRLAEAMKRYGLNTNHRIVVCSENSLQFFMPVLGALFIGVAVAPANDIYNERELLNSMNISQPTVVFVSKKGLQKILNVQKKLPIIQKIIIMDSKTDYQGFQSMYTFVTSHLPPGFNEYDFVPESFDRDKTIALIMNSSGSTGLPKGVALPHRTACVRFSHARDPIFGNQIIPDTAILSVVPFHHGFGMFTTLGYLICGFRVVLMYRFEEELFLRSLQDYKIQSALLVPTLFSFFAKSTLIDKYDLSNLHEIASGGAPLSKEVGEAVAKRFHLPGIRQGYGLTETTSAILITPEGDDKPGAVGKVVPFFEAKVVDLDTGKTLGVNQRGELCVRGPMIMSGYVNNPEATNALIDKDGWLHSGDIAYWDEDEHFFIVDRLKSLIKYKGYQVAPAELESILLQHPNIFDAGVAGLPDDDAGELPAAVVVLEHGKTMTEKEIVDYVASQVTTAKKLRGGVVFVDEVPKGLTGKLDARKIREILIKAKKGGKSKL
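FLuc 10nM, D-luciferin 10uM, ATP 10uM, Mg acetate 10mM, Tris acetate pH 7.5, Tween/BSA; cpd qHTS; enzyme added last; CCD luminescence.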
3T3 cytotox – kills NIH 3T3 cells; AID 1345082; Potency, µM (doses to about 96.7 µM), for inactives: top-dose activity change, negative = cytotoxicity, most hits filed as inhibitors; NIH 3T3 viability, CellTiter-Glo ATP luminescence, 48-72 h; 94,000 tested, 4.3% active; also: nearly all actives have a fitted effect of over 55% in size
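Cytotoxicity is measured as loss of cellular ATP: NIH 3T3 cells (400/well) are exposed to compound for 48 or 72 hr at 37 °C, then CellTiter-Glo luminescence is imaged after 10 min at room temperature.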
hNpr1 antagonist – antagonists of human natriuretic peptide receptor Npr1; HEK293 hNpr1 GloSensor cGMP, ANP-stimulated luminescence; 76,000 tested, 1.6% active; AID 1347048; P16066; Potency, µM (series often up to 46.3 µM), for inactives: at the highest dose activity change, negative = inhibition, usual class: inhibitors; calls by dose curve; also: nearly all actives have a fitted effect of over 60% in size
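HEK293 cells stably expressing human Npr1 and cGMP GloSensor pGS-40F, loaded 2 h with 2% GloSensor reagent, given compound 30 min at room temperature. Luminescence read before and 20 min after 0.1 nM hNppA.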
GPT2 inh – blocks human glutamate pyruvate transaminase 2; Potency, µM (highest dose often 57.7 µM), without a hit: top-dose activity change, negative = inhibition, hits mostly inhibitors; 100,000 tested, 0.25% active; Q8TD30; Recombinant GPT2, coupled pyruvate oxidase/HRP Amplex Red fluorescence; AID 1671188; also: nearly all actives have a fitted effect of over 60% in size
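Fluorescence read-out: pyruvate from GPT2 turnover coupled to pyruvate oxidase, HRP and Amplex Red (0.2mM ThPP, 0.2U/mL PO and HRP, 50uM Amplex final). Substrates 250uM a-KG, 2mM L-alanine; enzyme 10ng/uL; 30 min RT.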
HEK293 tox – cytotoxic compounds in HEK 293 cells. 94,000 tested, 6.6% active. AID 1345083. Potency, µM (highest dose often 115 µM), for inactives: at the highest dose activity change, negative = cytotoxicity, most hits filed as inhibitors. HEK 293 viability, ATP luminescence (CellTiter-Glo), 48-72 h; also: nearly all actives have a fitted effect of over 60% in size
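qHTS cytotoxicity; HEK 293, 250 cells/well; compound pinned; 48 or 72 hr, 37 degree Celsius, 5% CO2, 95% humidity; CellTiter-Glo, 10 min RT; luminescence (ATP).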
Starred values were filed as active, the others as inactive; i = inactive; ? = inconclusive; nt = no result given; [ ] = another dose, or the depositor's remark. Unless noted, calls follow the shape of the dose curve; as a rule, active = well fitted curve in the direction sought with a large enough effect; inconclusive = small, poorly fitted or top-dose-only effect, or another doubt; inactive = no such curve, though single readings can be large; an effect the other way counts as inactive or inconclusive. % is scaled to controls: 0 for no effect and ±100 for the full control effect; potency is read from the fitted curve at half-maximal effect.

SMILES	FLuc inh	3T3 cytotox	hNpr1 antagonist	GPT2 inh	HEK293 tox
COC(C)(C)C(=O)N1CCN(c2nc(-c3ccccc3)nc3c2CCC3)CC1	i	-15.6%	3.9%	-24.8%	79.4µM*
CC(=O)Nc1ccc(S(=O)(=O)N2C[C@@H]3C[C@H](C2)c2c(-c4ccc(Cl)cc4)ccc(=O)n2C3)cc1	i	1.2%	3.1%	i	i
O=C(C[C@@H]1CCNC[C@@H]1Cc1cc(-c2ccccc2)on1)N1CCC(Cc2ccccc2)CC1	i	28.2µM*	6.8%	2.1%	?
O=C1CC2(CCN(c3nc(-c4ccccc4)no3)CC2)CN1Cc1ccccc1	i	?	?	i	?
COc1cccc(-c2nc(-c3c(C)noc3C)cc3c2cc(C)n3CCN(C)C)c1	i	10µM*	3.0%[70.6 µM]	-5.7%[88.5 µM]	44.7µM*
O=C(O)c1ccnc(-c2ccnc(NCCCN3CCCC3=O)n2)c1	?	-11.4%	3.8%	i	i
COc1ccc2c(c1)c(CN1CCCCCCN(C)C(=O)[C@@H]3CCC[C@@H]31)cn2C	i	28.2µM*	-13.3%	i	35.5µM*
CC1Oc2ccc(NC(=O)Cc3ccc(F)cc3)cc2CN(Cc2ccc(Cl)cc2)C1=O (centres undefined)	i	28.2µM*	-24.3%	-5.3%	39.8µM*
COc1ccc(-c2cc(C[C@@H]3CC[C@H](O)[C@@H](CNC(=O)NCc4ccccc4)O3)no2)cc1	i	?	-17.8%	-3.6%	?
COc1cccc(CNC(=O)c2ccc3oc(-c4ccccn4)nc3c2)c1	nt	?	nt	i	?
O=C(NC1CCCNC1)C1CCN(c2nc(-c3ccccc3)nc3c2CCC3)CC1 (centres undefined)	i	44.7µM*	1.7%	i	?
COc1ccc2c(c1)CCN=C2C[C@H]1CN(C(=O)C(=O)O)CC[C@H]1CC(=O)O	i	-0.6%[174 µM]	2.9%[70.6 µM]	i	0.1%[172 µM]
CC(C)(C)c1cc(CC2(NCc3ccc(OC(F)(F)F)cc3)COC2)no1	i	112µM*	4.3%[70.6 µM]	?	?
CC(=O)N1Cc2ccccc2OC2(CCN(C(=O)c3cccc4[nH]ccc34)CC2)C1	nt	5.0%	nt	-17.2%	2.7%
CN(C)CCCC(=O)N1Cc2ccccc2CC2(CCCCN2Cc2ccccc2)C1 (centres undefined)	nt	?	nt	i	79.4µM*
Cc1nc2n(c1C(=O)Nc1cccc(Cl)c1C)CCC(Nc1ccc(F)cc1)C2 (centres undefined)	i	?	-0.8%[70.6 µM]	0.9%[88.5 µM]	89.1µM*
O=C(NCc1cccc(Cl)c1)c1ccc2nnc(C3CCOCC3)n2c1	nt	-36.0%	nt	nt	2.3%
Cn1ncc2c(C(=O)NCc3cccc(Cl)c3)cc(-c3ccsc3)nc21	nt	15.8µM*	nt	4.5%	31.6µM*
Cc1cnc(CCNS(=O)(=O)c2cccc(F)c2)n1Cc1ccc(F)cc1	nt	?	nt	-6.8%	39.8µM*
O=C(c1ccc(F)cc1)N1CCC(c2nn(Cc3ccccc3)c(=O)[nH]2)CC1	i	-10.1%	12.3%	?	-11.1%
Cc1noc2c(N3CCOCC3)cc(-c3cccnc3)nc12	i	?	10.2%[70.6 µM]	2.1%[88.5 µM]	-18.7%[172 µM]
CCS(=O)(=O)Nc1ccc(C2(C(=O)Nc3cccc(F)c3C)CCCCC2)cc1	i	?	-7.8%	-48.1%	39.8µM*
Cc1nn(CCC#N)c(C)c1[C@@H]1C=C[C@@H](NC(=O)NC(C)C)C1	i	?	6.9%[70.6 µM]	?	0.3%[172 µM]
CC(=O)CC/C=C(\C)CC/C=C(\C)CC/C=C(\C)CCC=C(C)C	nt	nt	nt	i	nt
CC(C)CNC(=O)c1ccc2oc(-c3ccncc3Cl)nc2c1	nt	?	nt	i	?
SMILES	FLuc inh	3T3 cytotox	hNpr1 antagonist	GPT2 inh	HEK293 tox
CC(C)(C)c1ccc(C(=O)Nc2nc3c(s2)C[C@@H]2[C@](C)(CO)[C@H](O)CC[C@@]2(C)[C@@H]3CC(=O)N2CCC(C(N)=O)CC2)cc1	?	28.2µM*	-7.5%	?	?
Cc1ccc(-c2cccc(CN3CCCC3C(=O)N3CCC(C#N)CC3)c2)cc1Cl (centres undefined)	nt	31.6µM*	nt	nt	39.8µM*
O=c1c2nc(N3CCC(c4ccccc4)CC3)ccc2ncn1Cc1ccccn1	63.1µM*	-27.7%[138 µM]	5.1%[70.6 µM]	-1.2%[88.5 µM]	?
CSc1ccc(-c2cccc(CN3CCC(NC(=O)Nc4ccccc4)CC3)c2)cc1	nt	14.1µM*	nt	nt	?
COC[C@@H]1CN(C(=O)Cn2cc(C)cn2)C[C@H]1c1nc(C2CC2)no1	i	1.5%	-4.0%	0.7%	i
COc1cccc(CN2Cc3cc(NC(=O)c4ccc([N+](=O)[O-])cc4)ccc3OCC2=O)c1OC	i	?	?	3.9%	39.8µM*
O=C(CN1C(=O)NC(c2ccc(Cl)cc2)C2=C1COC2=O)Nc1ccc(C(F)(F)F)cc1 (centres undefined)	i	22.4µM*	?	i	?
COc1ccc(-c2cn3c(n2)CO[C@@H](CNCc2ccc(Cl)cc2)C3)cc1	63.1µM*	100µM*	?	4.7%[88.5 µM]	89.1µM*
O=C(C1=NOC2CN(C(=O)C3CC3)CC12)N1CCOCC1 (centres undefined)	nt	i	nt	-8.0%[88.5 µM]	i
Oc1ccc(CN2CC(CNc3ccccc3)C3(C2)CN(c2ccccc2)C3)cc1 (centres undefined)	i	25.1µM*	-22.1%[70.6 µM]	-0.8%[88.5 µM]	39.8µM*
Cc1c(-c2ccccc2F)[nH]c2ccc(CNC(=O)CCn3cnnc3)cc12	?	?	0.1%	-9.8%	-8.8%
COc1ccc(C(=O)Nc2ccc3c(N4CCCCC4)ncnc3c2)cc1	25.1µM*	?	0.9%	i	39.8µM*
Cc1cc(C)cc(-c2ccc(CN3CCCC3C(=O)NC3CCCC3)cc2)c1 (centres undefined)	nt	22.4µM*	nt	i	28.2µM*
c1ccc(COc2ccccc2CN2CCC3(CCNCC3)C2)cc1	i	22.4µM*	-1.3%	0.6%	28.2µM*
CN(C)C(=O)c1cccnc1OC1CCN(C(=O)NC(C)(C)C)C1 (centres undefined)	i	i	-0.1%	-3.6%	i
COc1ccc2cc1Nc1ccc(cc1)C[C@H](NCc1cccc(O)c1)C(=O)N(C)[C@@H](C(=O)Nc1ccccc1)C2	i	?	-29.9%	-21.0%	?
